The source of these data is PubChem BioAssay (NCI).

This is part of a sample that, as a whole, favours compounds with a hit. Of some 83,000 tested, about 20% had one in any assay.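 For each line, cells grew in 96-well plates with the test compound present at a single concentration for 48 hours.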 The source made the active and inactive calls. Rule for the calls: active = growth percent below 10; inactive = the rest.

For this assay, the system named is HL-60(TB) leukemia. As to the kind of experiment: NCI-60 one-dose screen, 48 h (100 = growth as untreated, 0 = no growth, -100 = all killed). As to conditions: 10 µM unless noted.
For the compound `C/C(Cc1ccc(Cl)cc1)=C(/c1ccc(Cl)cc1)c1ccc(OCCN2CCCC2)cc1`, the growth was 54.7% (inactive).
Regarding `Fc1cccc(COc2ccc(Nc3ncnc4onc(-c5ccccc5)c34)cc2)c1`, the growth is 7.34% (active).
Take `CNc1nc2ncc(-c3c(C)noc3C)cc2n1Cc1ccccc1`: the growth is 8.97% (active).
As for `c1cc2c(cc1-c1cnc3nonc3n1)OCO2`, the growth is 0.978% (active).
On to `O=C(CNCCO)Nc1ccc2ncnc(Nc3ccc(OCc4cccc(F)c4)c(Cl)c3)c2c1`, for which the growth is 86.9% (inactive).
For the compound `CC1C(/C=N/Nc2ccccc2)C(C#N)(C#N)C1(C#N)C#N` (stereo not given), the growth was 54.3% (inactive).
Regarding `CCOC(=O)NC(C)C`, the growth is 68% (inactive).
For the compound `CN(C)CCCn1c2nc(=O)[nH]c(=O)c-2nc2cc(Cl)c(Cl)cc21`, the growth was 76% (inactive).
For the compound `O=C(C=C=Nc1ccccc1)C(=O)N=C=Cc1ccccc1`, the growth is -26% (active).
Under `Nc1ccc2c(c1)C1(CCC2)NC(=O)NC1=O` (stereo not given) stands 93.1% (inactive); under `COc1ccc2nc3cc(Cl)ccc3c(NCCNc3c4ccc(Cl)cc4nc4ccc(OC)cc34)c2c1`, -75% (active).
Turning to `O=C(OC[C@@H]1CO1)c1cccc2c(=O)c3ccccc3[nH]c12`, the growth is -51.4% (active).
`COc1ccc(NC(=O)c2ccc(C(F)(F)F)nc2Nc2ccc(Cl)cc2C)cc1Cl`: the growth is 4.78% (active).
Turning to `CCN1CCN(CCNc2nccc(-c3c(-c4ccc(F)c(OC)c4)nc4sccn34)n2)S1(=O)=O`, the growth was 89.1% (inactive).
The value for `COc1ccc(C(=O)C(Br)C(Br)C(=O)O)cc1` (stereo not given) was 103% (inactive).
Take `CN(C)c1ccc(/C=C/C2=[N+](C)c3ccccc3C2(C)C)cc1`: the growth was -18.4% (active).
For the compound `O=C(CCCCCCN1CC(=O)N2[C@@H](c3ccc(Cl)c(Cl)c3)c3[nH]c4ccccc4c3C[C@H]2C1=O)NO`, the growth is -11.8% (active).
Take `O=C(NC1CCS(=O)(=O)C1)c1ccc(C(=O)c2ccccc2)cc1` (stereo not given): the growth was 191% (inactive).
Consider `O=C(CSc1nnc(-c2cc(-c3ccc(Cl)cc3)nc3ccccc23)n1-c1ccccc1)Nc1ccc(Cl)cc1`, for which the growth is 85.8% (inactive).
As to `O=C(COc1ccc(/C=C2\Cc3ccc(Cl)cc3C2=O)cc1)Nc1nccs1`, the growth was 67.3% (inactive).
With `COC(=O)/C=C/C(=O)c1cc(C)cc(C)c1O`, the growth is 86.6% (inactive).
In the case of `C=CCC(=O)N[C@H](/C=C/C(=O)O)Cc1ccc(-c2cc(Cl)cc(Cl)c2)cc1`, the growth was 101% (inactive).
`COc1cc(-c2cc(-c3ccc(Nc4ncnc5cc(Cl)ccc45)cc3)nc(N3CCCCC3)n2)cc(OC)c1OC`: the growth was 91.6% (inactive).
Regarding `Cc1cc(Nc2cc(N3CCN(C)CC3)nc(Sc3ccc(NC(=O)C4CC4)cc3)n2)n[nH]1`, the growth was 11.2% (inactive).
The value for `CCCN1C(=O)CSC1=Nc1ccc2cc3ccc(N=C4SCC(=O)N4CCC)cc3nc2c1` was 8.32% (active); that for `CCSc1oc(C)nc1[P+](c1ccccc1)(c1ccccc1)c1ccccc1` was 7.21% (active); that for `N=c1c2c(-c3ccccc3)c(-c3ccccc3)n(Cc3ccccc3)c2ncn1CCCO` was 39% (inactive).
Under `O=C(/C=C\c1ccc2ccccc2n1)c1cc(Cl)ccc1O` stands 89.8% (inactive).
Take `Cc1ccc(-c2nc(N3CCCNCC3)c3oc(-c4ccccc4)nc3n2)cc1`: the growth is -69.7% (active).
As to `C/C(=N\O)C(=O)NCCCCCC(=O)Nc1ccccc1`, the growth was 93.2% (inactive).
With `COc1ccc(C(=O)/C=C/c2ccc(N3CCCCC3)cc2)cc1OC`, the growth is 78.9% (inactive).
As for `NCCSSC/C=C\CSSCCN`, the growth is 59.1% (inactive).
Take `CCN1CCN(CC(=O)Nc2nc3ccc(NCc4ccc(Cl)cc4)cc3s2)CC1`: the growth is 29% (inactive).
On to `O=C1c2cccc3cccc(c23)C(=O)N1C/C=C/c1ccc2c3c(cccc13)C(=O)N(CCO)C2=O`, for which the growth was 94.2% (inactive).
For the compound `CCOc1cc2ncc(C#N)c(Nc3ccc(F)c(Cl)c3)c2cc1NC(=O)/C=C/CN(C)C`, the growth was -52.6% (active).
Consider `C=C(C)[C@@H]1CC[C@]2(C(=O)N3CCN(C)CC3)CC[C@]3(C)[C@H](CC[C@@H]4[C@@]5(C)CC[C@H](O)C(C)(C)[C@@H]5CC[C@]43C)[C@@H]12`, for which the growth is -52.6% (active).
As for `CC1=CN2C(=O)C3C4=C(CCCC4)SC3N=C2CN1c1c(C)cccc1C` (stereo not given), the growth is -9.4% (active).
Consider `O=C1C=C(O)c2ccccc2C1=O.[Ag]`, for which the growth was 96% (inactive).
Turning to `S=c1nc(CS)[nH]c2ccccc12`, the growth is 101% (inactive).
As to `COc1ccc(-c2nnc(SCC(=O)Nc3ccc(/C(C)=N\O)cc3)n2-c2ccccc2)cc1OC`, the growth is 77.3% (inactive).
